# PubChem BioAssay
# The source made the active and inactive calls.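 How the source made its calls, unless noted: active means inhibition above 20% together with a positive visual image hit; inconclusive means visual image hit but inhibition not above 20%; inactive means no visual image hit.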
# Legend:
# [1] = inhibitors of TNFa-induced NFkB p65 translocation, primary screen, imaging, HUVEC, MLSMR starter and 10KST1 sets (AID 438); conditions: HUVEC TNFa-induced p65 nuclear translocation; cell count: measured here: nuclei count (cytotoxicity indicator), at 2.08 µM; inhibition: at 2 µM, stronger effect = higher value, 0% TNFa-plus-vehicle, 100% no-TNFa wells;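 further: compound added about 3h40 before a 20 min TNFalpha stimulation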;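 on inhibition: signal is the nuclear over cytoplasmic p65 intensity ratio per well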
# [2] = inhibitors of mutant huntingtin aggregation, primary screen, imaging, exon1htt(103Q)mCFP cells, high-content imaging (AID 483;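 active means visual image review flags a hit and inhibition of aggregation exceeds 20%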;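 further: compound exposure lasted 3 days before fixation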;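 on nuclei count: percent of the per-plate median nuclei count of sample wells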); conditions: exon1htt(103Q)mCFP cell line, aggregate imaging, at 2 µM; inhibition of aggregation: stronger effect = higher value; nuclei count: measured here: cell count, toxicity
# [3] = inhibitors of E-selectin induction by TNFa, primary screen, imaging, HUVEC, immunofluorescence, MLSMR starter and 10KST1 sets (AID 487;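 active means visually confirmed hit in the image check and inhibition above 20%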;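 on inhibition: signal is fraction of cell area covered by stained E-selectin grains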;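 on nuclei count: 100% = median nuclei count of all wells on the same plate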); conditions: HUVEC TNFalpha-induced E-selectin immunofluorescence imaging, at 2 µM; inhibition: stronger effect = higher value; nuclei count: measured here: cell number, toxicity
# [4] = target: Voltage-gated potassium channel subunit beta-2 (Rattus norvegicus) (UniProt P62483); assay: KvBeta enzyme negative modulators, primary screen, biochemical, NADPH fluorescence (AID 622;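 active means fluorescence slope higher than the sample average by over 3 SD, cut at about -0.22 in these data, passing the limit was not always enough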;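 further: slope of raw intensity against log time taken from 70 to 1610 s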); conditions: recombinant KvBeta, 4-cyanobenzaldehyde reduction, at 10 µM, stronger effect = higher value
# [5] = target: Voltage-gated potassium channel subunit beta-2 (Rattus norvegicus) (UniProt P62483); assay: KvBeta positive modulators, primary screen, biochemical, NADPH fluorescence (AID 623;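 active means NADPH fluorescence slope more negative than the mean of all samples by about 3 SD, 99.7% confidence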;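 further: fluorescence intensity change per second fitted from 20 to 320 s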); conditions: Recombinant KvBeta, NADPH fluorescence decrease slope, 10 min; at 10 µM; stronger effect = lower value
# [6] = target: Alpha-2C adrenergic receptor (Homo sapiens) (UniProt P18825); assay: modulators of alpha2C/GIRK thallium flux, primary screen, cell-based, HEK293 alpha2C/GIRK1/2 (AID 624;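 active means fluorescence slope after compound addition differing from the mean of all screened samples at 99.7% confidence, in either direction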;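 further: slope of fluorescence ratio to pre-addition baseline per second over 15 to 24 s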); conditions: thallium flux BTC fluorescence, at 10 µM, actives lie on both sides
# [7] = inhibitors of Sendai virus-induced IRF3 signaling, primary screen, TLR/RLR signaling modifier project, cell-based, Sendai virus stimulus, luciferase, 10K MLSCN set (AID 602276;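 active means inhibition at or above 50% at 10 µM; inactive means inhibition below 50%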;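 further: firefly luciferase from ISG56 promoter only with Renilla not read in this screen; 0% = Sendai virus plus DMSO and 100% = medium plus DMSO without virus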); conditions: HEK293 RL24 IRF3 luciferase reporter, at 10 µM, stronger effect = higher value
# [8] = inhibitors of poly I:C-induced TLR3 signaling, primary screen, cell-based, poly I:C stimulus, luciferase, 10K MLSCN set (AID 602277;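 active means inhibition of the reporter signal at or above 50%; inactive means inhibition below 50%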); conditions: HEK293-TLR3 RL24 IRF3 luciferase reporter, at 10 µM, stronger effect = higher value
# Sequence of Alpha-2C adrenergic receptor (Homo sapiens) (P18825 whole entry, looked up): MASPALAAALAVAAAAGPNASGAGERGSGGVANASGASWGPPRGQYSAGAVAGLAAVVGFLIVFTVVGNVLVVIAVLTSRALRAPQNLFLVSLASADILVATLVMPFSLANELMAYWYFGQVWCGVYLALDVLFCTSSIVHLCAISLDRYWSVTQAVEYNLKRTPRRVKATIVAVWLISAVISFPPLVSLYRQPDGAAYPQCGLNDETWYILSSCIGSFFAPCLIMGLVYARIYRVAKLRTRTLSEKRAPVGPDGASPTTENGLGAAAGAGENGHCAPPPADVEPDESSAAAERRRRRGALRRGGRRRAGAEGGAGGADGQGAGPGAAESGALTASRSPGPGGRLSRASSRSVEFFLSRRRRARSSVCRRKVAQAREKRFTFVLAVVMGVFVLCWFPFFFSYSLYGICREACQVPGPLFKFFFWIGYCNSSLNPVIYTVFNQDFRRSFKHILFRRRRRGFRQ
# Sequence of Voltage-gated potassium channel subunit beta-2 (Rattus norvegicus) (P62483 whole entry, looked up): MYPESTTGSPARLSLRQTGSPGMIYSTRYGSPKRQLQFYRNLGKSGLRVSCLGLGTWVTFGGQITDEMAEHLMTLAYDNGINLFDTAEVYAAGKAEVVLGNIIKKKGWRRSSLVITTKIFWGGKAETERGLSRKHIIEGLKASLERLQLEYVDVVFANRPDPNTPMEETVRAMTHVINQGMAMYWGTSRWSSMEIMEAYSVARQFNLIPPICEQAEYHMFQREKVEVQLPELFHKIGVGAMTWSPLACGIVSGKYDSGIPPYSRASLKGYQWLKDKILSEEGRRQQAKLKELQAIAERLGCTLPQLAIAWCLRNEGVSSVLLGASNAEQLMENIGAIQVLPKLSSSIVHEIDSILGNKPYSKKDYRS
SMILES,cell count [1],inhibition [1],inhibition of aggregation [2],nuclei count [2] [%],inhibition [3],nuclei count [3] [%],fluorescence slope [4],NADPH fluorescence slope [5],slope [6],inhibition [7],inhibition [8]
Cc1sc2nc(SCc3nc4ccccc4[nH]3)n(Cc3ccco3)c(=O)c2c1C,585,-2.2% (inactive),17.5% (inactive),91.4,8.2% (inactive),97.3,-0.59 (inactive),-2e-05 (inactive),0.00556 (inactive),0.73% (inactive),-54.9% (inactive)
CCN(CC)S(=O)(=O)c1ccc(Cl)c(C(=O)OC)c1,456,-5% (inactive),0.1% (inactive),87.5,8.3% (inactive),123,-0.493 (inactive),-2.2e-05 (inactive),0.00748 (inactive),20.5% (inactive),21.4% (inactive)
COc1ccc2ccccc2c1CN1CCCC(CO)C1 (centres undefined),745,3.4% (inactive),4.4% (inactive),110,53% (inactive),97.2,-0.422 (inactive),-8.2e-05 (inactive),0.00503 (inactive),16% (inactive),35.4% (inactive)
O=C(CCn1c(=O)c2ccccc2n(CC(=O)NCCC2=CCCCC2)c1=O)NCc1ccco1,596,-10.9% (inactive),25.7% (inactive),102,-9.8% (inactive),82,-0.558 (inactive),-3e-05 (inactive),0.00599 (inactive),-4.87% (inactive),10.3% (inactive)
c1cncc(-c2nc3c4ccccc4nc(N4CCC(N5CCCCC5)CC4)n3n2)c1,512,-10.4% (inactive),-10.8% (inactive),97.3,-5.9% (inactive),98.2,-0.455 (inactive),-0.000334 (inactive),0.00496 (inactive),24.2% (inactive),30% (inactive)
CCN(CC)CCCNC1CCS(=O)(=O)C1 (centres undefined),730,-7.4% (inactive),10.5% (inactive),126,-19.7% (inactive),118,-0.502 (inactive),-6.6e-05 (inactive),0.00536 (inactive),2.02% (inactive),13.2% (inactive)
COc1cccc(-n2c(CNc3ccc(F)cc3)nnc2SCC(N)=O)c1,475,1.9% (inactive),-17% (inactive),113,-32.3% (inactive),76.1,-0.49 (inactive),-1.9e-05 (inactive),0.00474 (inactive),15.9% (inactive),24% (inactive)
CCOc1ccccc1C1CC(c2ccc(Br)cc2)Nc2nc(N)nn21 (centres undefined),593,6.9% (inactive),19.2% (inactive),94.5,-14.1% (inactive),107,-0.512 (inactive),-4.3e-05 (inactive),0.0067 (inactive),18.7% (inactive),33.7% (inactive)
COc1cccc(C(=O)Nc2c(C(N)=O)oc3ccccc23)c1,702,-14.6% (inactive),28.5% (inactive),89.2,-34.6% (inactive),121,-0.545 (inactive),-4.8e-05 (inactive),0.00682 (inactive),10.6% (inactive),25.5% (inactive)
O=c1[nH]c2cc3c(cc2cc1C(c1nnnn1Cc1ccccc1)N1CCCc2ccccc21)OCO3 (centres undefined),552,-7.7% (inactive),16.5% (inactive),100,20.7% (inactive),108,-0.621 (inactive),1.7e-05 (inactive),0.0031 (inactive),10.6% (inactive),15.5% (inactive)
O=S(=O)(c1ccc(F)cc1)N1CCC(N2CCCC2)CC1,621,12.4% (inactive),5.9% (inactive),107,12.6% (inactive),107,-0.537 (inactive),-4.2e-05 (inactive),0.00636 (inactive),6.84% (inactive),45.9% (inactive)
O=C(c1ncc[nH]1)c1ccccc1C(=O)N1CCOCC1,399,15.2% (inactive),27.9% (inactive),111,-232% (inactive),116,-0.515 (inactive),-0.000166 (inactive),0.00482 (inactive),-6.47% (inactive),4.36% (inactive)
Cc1cccc(NC(=O)c2cc3ccccc3o2)c1,549,-23% (inactive),10.7% (inactive),103,15.3% (inactive),157,-0.506 (inactive),1.8e-05 (inactive),0.00578 (inactive),-17.2% (inactive),-74.5% (inactive)
CC(C)(C)c1cc(NC(=O)c2cc(F)c(F)c(F)c2F)no1,405,-2.1% (inactive),-14.9% (inactive),104,-96.2% (inactive),112,-0.435 (inactive),-6.8e-06 (inactive),0.00297 (inactive),-23.2% (inactive),-90.4% (inactive)
